Assay outcomes deposited in PubChem BioAssay by National Center for Advancing Translational Sciences (NCATS).
Giardia FBPA inh – Giardia lamblia aldolase inhibition. A8B2U2. purified Giardia FBPA. Potency, µM (top dose mostly 59.6 µM), inactives show at the top dose activity, negative = inhibition, actives largely listed as inhibitors. hit rate 0.71% among 290,000. AID 2451; also: potency is read from the fitted curve at half-maximal effect; % is scaled to controls: 0 for no effect and ±100 for the full control effect; nearly all actives have a fitted effect of over 55% in size
Target sequence (A8B2U2 whole entry, looked up): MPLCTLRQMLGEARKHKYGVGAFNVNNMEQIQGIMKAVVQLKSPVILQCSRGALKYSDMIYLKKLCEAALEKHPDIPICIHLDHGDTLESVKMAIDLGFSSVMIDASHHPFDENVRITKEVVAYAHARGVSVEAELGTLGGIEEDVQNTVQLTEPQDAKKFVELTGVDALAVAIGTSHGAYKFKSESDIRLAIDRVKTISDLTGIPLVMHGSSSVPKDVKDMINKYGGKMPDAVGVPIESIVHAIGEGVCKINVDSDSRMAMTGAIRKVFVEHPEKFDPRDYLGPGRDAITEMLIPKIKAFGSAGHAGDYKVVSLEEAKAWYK
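40 nM FBPA preincubated 10 min at RT with compound (up to 57.5 uM final), then substrate plus GAPDH/TPI/NAD/arsenate coupling and diaphorase/resazurin added. Fluorescence read after 20 min at RT, 525/598 nm.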
AmpC inh detg – inhibitors of E. coli AmpC beta-lactamase with detergent; P00811; AmpC hydrolysis of nitrocefin, absorbance 480 nm, 0.01% Triton; Potency, µM (titrated, usually from 114 µM), for the others: at the top dose activity change, negative = inhibition, usual class: inhibitors; hit rate 0.041% among 370,000; AID 485294;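 also: potency is read from the fitted curve at half-maximal effect; 0% = no-compound wells and -100% = no-enzyme wells; nearly all actives have a fitted effect of over 25% in size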
Target sequence (P00811 whole entry, looked up): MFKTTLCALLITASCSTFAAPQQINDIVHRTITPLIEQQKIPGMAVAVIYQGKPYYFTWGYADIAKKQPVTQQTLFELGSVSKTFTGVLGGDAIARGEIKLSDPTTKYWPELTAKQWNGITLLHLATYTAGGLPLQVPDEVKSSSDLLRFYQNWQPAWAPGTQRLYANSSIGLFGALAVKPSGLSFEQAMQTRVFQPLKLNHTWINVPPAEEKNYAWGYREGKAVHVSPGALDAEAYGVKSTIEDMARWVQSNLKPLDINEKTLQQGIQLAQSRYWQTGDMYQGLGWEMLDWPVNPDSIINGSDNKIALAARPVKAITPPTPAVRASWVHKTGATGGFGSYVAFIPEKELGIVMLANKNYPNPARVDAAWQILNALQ
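20 mM phosphate pH 7.0 + 0.01% (detergent screen) or 0.0001% Triton X-100; 5.3 nM AmpC reagent; cpd preinc 15 min RT; nitrocefin (800 uM stock) to start; A480 q20 s × 4 min; Activity was normalised to no-enzyme and no-compound control wells.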
AmpC inh no detg – inhibitors of E. coli AmpC beta-lactamase without detergent; P00811; AmpC nitrocefin hydrolysis, absorbance 480 nm, 0.0001% Triton; Potency, µM (doses to about 57.1 µM), without a hit: at the top dose activity change, negative = inhibition, most hits filed as inhibitors; hit rate 0.52% among 330,000; AID 485341;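 also: potency is read from the fitted curve at half-maximal effect; plate controls were no compound for no effect and no enzyme for full effect; nearly all actives have a fitted effect of over 20% in size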
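AmpC (5.3 nM in the dispensed reagent) in 20 mM phosphate pH 7.0 with 0.01% (detergent screen) or 0.0001% Triton X-100 was preincubated with compounds for 15 min at room temperature. Nitrocefin was then added from an 800 uM solution, and hydrolysis was followed at 480 nm.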
SARS PLpro yeast – inhibitors of SARS-CoV papain-like protease in yeast; S. cerevisiae expressing SARS-CoV PLpro, growth rescue; Potency, µM (highest dose often 32.9 µM), inactives show at the highest dose activity, positive = growth rescue, actives largely listed as activators; hit rate 0.19% among 330,000; AID 485353; calls by dose curve; also: potency is read from the fitted curve at half-maximal effect; 0% is about no effect; nearly all actives have a fitted effect of over 55% in size
NS1 function inh – influenza NS1 inhibition. Potency, µM (titrated, usually from 46.1 µM), for inactives: at the top dose activity, positive = more growth. hit rate 0.4% among 270,000. AID 2326; calls by dose curve; also: potency is read from the fitted curve at half-maximal effect; actives are rising curves; nearly all actives have a fitted effect of over 50% in size
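A cell-based growth assay was used: compounds that relieve NS1-induced slow growth of budding yeast raise OD600. Assay medium was yeast nitrogen base with ammonium sulphate and -URA supplement, pH 6.0, with 2% galactose.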
Flu NS1 inh – influenza NS1 function inhibition validation; shares compounds with NS1 function inh; activity change, negative = inhibition, % at 32.9 µM; 1,400 tested, under 10 active; influenza NS1 function cell assay, 15-point titration; calls by dose curve; also: 0% is about no effect
* marks the source's active call; other numbers are inactive results; ? = inconclusive; / = no result shown. Hits are enriched below; roughly 1.4% of the tested compounds scored in any of these assays. Unless noted, calls follow the shape of the dose curve; as a rule, active = well fitted curve in the direction sought with a large enough effect; inconclusive = small, poorly fitted or top-dose-only effect, or another doubt; inactive = no such curve, though single readings can be large; an effect the other way counts as inactive or inconclusive.

SMILES | Giardia FBPA inh | AmpC inh detg | AmpC inh no detg | SARS PLpro yeast | NS1 function inh | Flu NS1 inh
S=C(Nc1ccccc1)Nc1nc2ccccc2n1CCOc1ccc(Br)cc1 | -15% | -12% | -39% | ? | 25% | /
COc1ccc2oc(/C=C/N(C)C)c(C(=O)c3ccc(Cl)cc3)c2c1 | -2% | -3% | -56% | 16% | 13µM* | -28
O=C(Cc1cc(=O)[nH][nH]1)N/N=C/c1c(Cl)cccc1Cl | 3% | ? | -34% | 17% | 10µM* | ?
Cc1cccc(Nc2ccc3nonc3c2[N+](=O)[O-])c1C | -1% | 2% | -16% | -2% | 1% | /
c1ccc(-c2nc3ccccc3[nH]2)nc1 | 2% | -21% | 12% | -47% | 4.5µM* | ?
CC(=O)Nc1ccc(S(=O)(=O)Oc2ccc(C(=S)N3CCC(O)CC3)cc2)cc1 | 12% | ? | 14% | -15% | ? | -18
CC1CCc2c(sc(NC(=S)NC(=O)c3ccccc3)c2C#N)C1 (stereo not given) | 0% | -3% | -13% | 2% | 7.9µM* | 6
CCc1ccc(NC(=O)N2CCN(c3nnc(C)c4c(C)n(-c5ccc(Cl)cc5)nc34)CC2)cc1 | / | -4% | / | / | / | /
CCC(=O)c1ccc(N2CCN(C(=O)c3ccc(F)cc3)CC2)c(F)c1 | -1% | 3% | 24% | -1% | -3% | /
COc1ccc(N2CCN(C(=O)c3ccc(NS(=O)(=O)c4ccccc4)cc3)CC2)cc1 | -22% | -4% | -8% | -11% | 13µM* | -18
O=C(CSc1nnc(-c2ccccc2)n1-c1ccccc1)NCc1ccco1 | 4% | 1% | -1% | -8% | 18µM* | 1
Cc1ccc(N=Nc2ccc(O)c3ncccc23)cc1C | -1% | 7% | -25% | 9% | / | /
O=C(NCSc1ccnc(SCNC(=O)c2ccccc2)n1)c1ccccc1 | 5% | ? | -17% | -7% | -5% | /
Nc1ccccc1OCCOc1ccccc1N | -1% | -21% | -13% | 1% | 6% | /
O=C(Nc1nnc(Cc2c[nH]c3ccccc23)s1)c1ccc(Cl)cc1Cl | -10% | ? | -28% | 0% | 24% | /
Cc1ccc(Cn2nnc3c(=O)[nH]c(C4CCN(S(=O)(=O)c5ccc(F)cc5)CC4)nc32)cc1 | 5% | ? | 9% | 19% | 13µM* | 4
CCCCc1c(O)nc(SCC(=O)N2CCCCC2)[nH]c1=O | 12% | -12% | -12% | 1% | 4% | /
CCc1ccc(NS(=O)(=O)c2ccc3[nH]cc(C(=O)N4CCc5ccccc54)c(=O)c3c2)cc1 | 13% | ? | -16% | -18% | -39% | /
NC(=O)CC[C@H](NC(=O)[C@H](Cc1ccccc1)n1c(=O)[nH]c2ccccc2c1=O)C(=O)N1CCC[C@H]1C(=O)O | 2% | ? | -26% | -2% | 10% | /
Cc1cc(C)cc(NC(=O)Cn2c(=O)n(Cc3ccc4c(c3)OCO4)c(=O)c3oc4ccccc4c32)c1 | / | -6% | / | / | / | /
Cc1cc(C)cc(NS(=O)(=O)c2ccc3[nH]cc(C(=O)N4CCc5ccccc54)c(=O)c3c2)c1 | 11% | -3% | -25% | -5% | 22µM* | 11
O=C(NC(Cc1ccccc1)C(=O)N1CCN(c2ccccn2)CC1)c1ccco1 (stereo not given) | -1% | 6% | 7% | 1% | -12% | /
COc1cc(C(=O)NCCNC(=O)c2cc(OC)c(C)c(OC)c2)cc(OC)c1C | 5% | -10% | 14% | 15% | -3% | /
COC(=O)c1ccc(COc2cccc(C)c2C)cc1 | 1% | 7% | -12% | 1% | -4% | /
COc1ccc(C2=C(N3CCN(c4cc(C)ccc4C)CC3)c3ccccc3C2=O)cc1 | / | 11% | / | / | / | /
SMILES | Giardia FBPA inh | AmpC inh detg | AmpC inh no detg | SARS PLpro yeast | NS1 function inh | Flu NS1 inh
Cc1ccc(NC(=O)CSc2nc3nccnc3c(=O)n2CCc2c[nH]c3ccccc23)cc1 | / | -4% | / | / | / | /
O=C(Cn1c2c(sc1=O)C1c3ccccc3OCC1CS2)Nc1ccc(Cl)c(Cl)c1 (stereo not given) | -7% | ? | -35% | 4% | 20µM* | -5
Nc1c(C(=O)NCc2ccco2)sc2nc(N3CCOCC3)c3c(c12)CCCC3 | ? | -7% | 67% | 0% | 25µM* | 0
Cc1ccc2nc(N3CCN(C)CC3)c(C#N)cc2c1 | -5% | -1% | -1% | -4% | 6.3µM* | 0
CC(C)(C)OC(=O)NC(Cc1ccccc1)C(=O)N1CCCC1C(=O)O (stereo not given) | -5% | -6% | 9% | 1% | 5% | /
CC1Cc2cc3c(cc2C(c2ccc(N)cc2)=NN1)OCO3 (stereo not given) | -4% | / | / | / | ? | /
COc1ccc(OC)c(/C=N/NC(=O)Cc2nc3ccccc3[nH]2)c1 | 10% | -9% | -27% | -9% | 2µM* | 10
O=C(CSc1nc(-c2ccccc2)c(-c2ccccc2)[nH]1)N1CCN(S(=O)(=O)c2ccccc2)CC1 | 0% | 2% | 22% | 9% | 3.5µM* | 12
Cc1ccccc1OCc1nc2ccccc2c(=O)n1/N=C/c1c[nH]c2ccccc12 | -7% | ? | -48% | 10% | 6% | /
CCN1CCN(C(c2cccs2)C(C)NC(=O)CC(C)C)CC1 (stereo not given) | 4% | 4% | -4% | 9% | 5% | /
Cc1ccccc1OCCC(=O)NNC(=O)COc1cccc(F)c1 | / | / | -8% | 1% | / | /
COc1ccc(OC)c(S(=O)(=O)N2CCN(c3ncccn3)CC2)c1 | 6% | -3% | 25% | 1% | -7% | /
Cc1cccc(NC(=O)CSCc2nc3c(nnn3Cc3ccc(F)cc3)c(=O)[nH]2)c1C | 3% | ? | 5% | -1% | -1% | /
Cc1cccc(N2C(=O)NC(=O)C3(Cc4cc(C)ccc4N(C)C3)C2=O)c1 (stereo not given) | -26% | ? | -31% | 3% | 4.5µM* | 13
CCn1c(N2CCN(CC(=O)c3c(C)n(C)c4ccc(OC)cc34)CC2)nc2c1c(=O)[nH]c(=O)n2C | -10% | -10% | 173% | -1% | 11µM* | -37
COC(=O)c1[nH]c2ccc(C)cc2c1NS(=O)(=O)c1ccc(F)c(C)c1 | -24% | 9% | 13% | 1% | 1.8µM* | -39
Cc1ccc(NC(=S)N2CCN(Cc3ccccc3)CC2)c(C)c1 | -5% | -11% | 32% | -8% | ? | -16
